The panel holds about 79,000 compounds, 15% with a hit somewhere; the sample as a whole holds those more often. Values without a mark were called inactive. Activity calls are given as the source filed them. Cut-off read from the data, not from the text of the source: active = growth inhibition above about 70%; inactive = the rest.

Test [1] can be described thus: NCI Yeast Anticancer Drug Screen. Data for the rad50 strain (AID 155).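 Note: 0% = growth of vehicle-only cultures of the same strain.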 The note with it: S. cerevisiae rad50 strain growth inhibition; at 50.0 µM; stronger effect = higher value. The procedure, abridged: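 Inhibition values express reduced yeast growth in compound-treated cultures relative to vehicle-treated controls.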
The nature of test [2]: NCI Yeast Anticancer Drug Screen. Data for the mec2-1 strain (AID 157). As to conditions: S. cerevisiae mec2-1 strain, at 50.0 µM, stronger effect = higher value. The procedure, abridged: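 Yeast mec2-1 mutant treated with compound. Readout: growth inhibition vs vehicle controls.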
The nature of test [3]: NCI Yeast Anticancer Drug Screen. Data for the sgs1 mgt1 strain (AID 161).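 Note: 0% = growth of cultures given vehicle only.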 The note with it: S. cerevisiae sgs1 mgt1 strain, at 50.0 µM, stronger effect = higher value. An outline of the steps:
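Inhibition of yeast growth, normalised to vehicle-treated controls, is reported for a strain bearing genetic alterations in DNA damage repair.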

A short description of test [4]: NCI Yeast Anticancer Drug Screen. Data for the cln2 rad14 strain (AID 165).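 Note: 0% = growth equal to vehicle treated cultures.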 The note with it: S. cerevisiae cln2 rad14 strain, at 50.0 µM, stronger effect = higher value. An outline of the steps: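 cln2 rad14 yeast strain; compound exposure; growth inhibition read vs vehicle controls.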
Test [5] is described as follows: NCI Yeast Anticancer Drug Screen. Data for the bub3 strain (AID 167). As to conditions: S. cerevisiae bub3 mutant strain, at 50.0 µM, stronger effect = higher value. The procedure, abridged: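 Steps: expose the mutant yeast strain to compound; grow alongside vehicle-treated cultures; measure growth; express inhibition against the vehicle cultures.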
Test [6] can be described thus: NCI Yeast Anticancer Drug Screen. Data for the mlh1 rad18 strain (AID 175). As to conditions: S. cerevisiae mlh1 rad18 strain growth inhibition; at 50.0 µM; stronger effect = higher value. The procedure, abridged: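 Yeast w/ defined DNA-repair lesions; compound exposure; growth vs vehicle controls → % inhibition.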

Take `O=C(CN1C(=O)c2ccccc2C1=O)Oc1ccccc1`: the growth inhibition in test [1] is 1.8%; in test [2] it was -7.4%; in test [3], 1.1%; in test [4], -9.05%; in test [5], 16.4%; in test [6] it was -5.45%.

In the case of `N/C(=N\O)c1c(Br)n(C2OC(CO)C(O)C2O)c2ncnc(N)c12` (stereo not drawn), the growth inhibition is 12.1% in test [1]; 11.7% in test [2]; 4.7% in test [3]; 10.8% in test [4]; -2.05% in test [5]; 1.75% in test [6].

Turning to `Cc1ccc(Br)cc1C(=O)O`, the growth inhibition in test [1] was 20.8%; in test [2], 2.25%; in test [3] it was 15.2%; in test [4], 13.8%; in test [5], -6.1%; in test [6] it was 15.4%.

As for `CCNc1ccc(S(=O)(=O)O)cc1C(=O)O`, the growth inhibition is 0.45% in test [1]; 4.05% in test [2]; 0% in test [3]; -11.8% in test [4]; 1.25% in test [5]; -4.6% in test [6].

Consider `NCCCCCC(N)=O`, for which the growth inhibition is 45% in test [1]; 32.5% in test [2]; 38.8% in test [3]; 21.2% in test [4]; 33.5% in test [5]; 33.1% in test [6].

With `Cc1csc2n(C)c(=O)c3ccccc3[n+]12`, the growth inhibition in test [1] is 16.8%; in test [2], 9.4%; in test [3] it was -20.4%; in test [4] it was 4.65%; in test [5], -1.75%; in test [6] it was 32.8%.

As for `O=C(C[n+]1ccccc1)c1cc2c(c3ccccc13)CCCC2`, the growth inhibition in test [1] was 3.3%; in test [2], -3.2%; in test [3], 36.3%; in test [4], 20.8%; in test [5], -4.6%; in test [6] it was 19.5%.

Consider `C=C(CN(C)C)c1ccccn1`, for which the growth inhibition in test [1] was -11.9%; in test [2], -5.45%; in test [3] it was -2.3%; in test [4] it was -16.8%; in test [5], -13.3%; in test [6], -17.6%.

On to `CCOC(=O)c1c(/N=C/c2ccc3c(c2)OCO3)sc2c1CCCC2`, for which the growth inhibition in test [1] is 7.7%; in test [2], -23.3%; in test [3], 17.8%; in test [4] it was 11.8%; in test [5] it was 11.3%; in test [6] it was 3.2%.

For the compound `COC(=O)C1=Cc2cc(OC)c(OC)cc2[C@H](c2ccc(OC)c(OC)c2)C1C(=O)OC` (stereo partly drawn), the growth inhibition in test [1] was -6.8%; in test [2] it was -11.7%; in test [3], -31.4%; in test [4], 0.95%; in test [5] it was 18.2%; in test [6], 1.45%.

In the case of `CC[N+](C)(CC)Cc1ccccc1[N+](=O)[O-]`, the growth inhibition in test [1] is -32.8%; in test [2] it was -47.3%; in test [3] it was -25.9%; in test [4] it was 2.85%; in test [5], -38.8%; in test [6], -28.6%.

For the compound `CCCCCCCCC(O)C(O)CCCCCCCCOC(=O)CCCCCCCCCCC(O)CCCCCC` (stereo not drawn), the growth inhibition is 13.1% in test [1]; -8.65% in test [2]; -1.55% in test [3]; -9.7% in test [4]; -2.1% in test [5]; 18.4% in test [6].

As to `CCc1nnnn1-c1ccc(Br)cc1`, the growth inhibition in test [1] was 8.8%; in test [2], 38.5%; in test [3], 13.7%; in test [4] it was 9.8%; in test [5] it was 40.2%; in test [6], 18.5%.

With `COC(=O)C1=NC(=O)C(C#N)=C(C(=O)OC)C1(C(=O)c1ccc(OC)cc1)c1ccc(OC)cc1` (stereo not drawn), the growth inhibition was -39.9% in test [1]; 3.7% in test [2]; -9.15% in test [3]; 13.8% in test [4]; 11.9% in test [5]; -12.1% in test [6].

On to `c1ccc(-c2nnc(SCc3nc4ccccc4[nH]3)o2)cc1`, for which the growth inhibition in test [1] was 5.65%; in test [2], 9.75%; in test [3] it was 29.8%; in test [4] it was 36.3%; in test [5], 20.4%; in test [6], 52%.

As for `c1ccc(-c2nc(-c3nn[nH]n3)c3ccccc3n2)cc1`, the growth inhibition was -1.2% in test [1]; 13.7% in test [2]; 2.85% in test [3]; -19.6% in test [4]; 14.5% in test [5]; 20.8% in test [6].

In the case of `O=C(O)CCCCCN1C(=O)c2cccc([N+](=O)[O-])c2C1=O`, the growth inhibition in test [1] is 17.6%; in test [2], 10%; in test [3], 22.5%; in test [4], 19.2%; in test [5] it was 12.3%; in test [6] it was 12.7%.

As for `CN1c2ccccc2C(=O)NC12CCN(CC1COc3ccccc3O1)CC2` (stereo not drawn), the growth inhibition is 58.1% in test [1]; 71.4% (active) in test [2]; 82.4% (active) in test [3]; 62.9% in test [4]; 66.5% in test [5]; 66% in test [6].

For `CCOc1ccc2ccc3ccccc3c2c1NC(C)=O`, the growth inhibition in test [1] was 10.4%; in test [2] it was 2.3%; in test [3] it was 12.2%; in test [4] it was 32%; in test [5], 3.6%; in test [6] it was 6.25%.

For the compound `O=C(O)CSc1n[nH]c(-c2ccc(O)cc2)n1`, the growth inhibition is -18.3% in test [1]; -7.25% in test [2]; -7.5% in test [3]; 18.6% in test [4]; 4.95% in test [5]; 37.2% in test [6].

As for `O=C(O)c1ccc([N+](=O)[O-])cc1Cl`, the growth inhibition in test [1] was -11.9%; in test [2] it was -10%; in test [3], -1.55%; in test [4] it was 8.15%; in test [5] it was -3.25%; in test [6], -7.55%.

Turning to `CN(C)CC1CCCCCC(Br)C1O` (stereo not drawn), the growth inhibition was -5% in test [1]; 14.6% in test [2]; -1.15% in test [3]; -24.8% in test [4]; -10.7% in test [5]; 21.7% in test [6].

For the compound `COc1ccc(CC(=O)NC(N)=O)cc1`, the growth inhibition in test [1] was -6.35%; in test [2], 2.7%; in test [3] it was -12.3%; in test [4], -9.4%; in test [5], -6.1%; in test [6] it was 5.15%.

Regarding `NS(=O)(=O)c1cccc(C(F)(F)F)c1`, the growth inhibition was -7.95% in test [1]; -37.9% in test [2]; -13.6% in test [3]; -21.7% in test [4]; -16.4% in test [5]; -7.2% in test [6].

Turning to `CCOC(=O)/C=C1\CCCC12OCCO2`, the growth inhibition in test [1] is 29.2%; in test [2] it was -3.65%; in test [3] it was 3.1%; in test [4], 19.2%; in test [5], -5.75%; in test [6], -6.1%.

For `COc1cnnc2ccccc12`, the growth inhibition is 12.8% in test [1]; 3.2% in test [2]; 4.6% in test [3]; -2.35% in test [4]; -0.9% in test [5]; 14.3% in test [6].

On to `CC(C)CN(CC(C)C)C(=S)[S-].CC(C)CN(CC(C)C)C(=S)[S-].[Zn]`, for which the growth inhibition in test [1] was 54.5%; in test [2], 12.7%; in test [3], 55%; in test [4], 21.4%; in test [5], 4.65%; in test [6], 32.4%.

In the case of `O=C(O)/C(Cc1ccnc2ccccc12)=N\O`, the growth inhibition in test [1] is -1.35%; in test [2], 2.7%; in test [3], -15.4%; in test [4], -0.05%; in test [5], -22.7%; in test [6] it was 0.4%.

Take `CCCCS(=O)(=O)C1CCCC1=O` (stereo not drawn): the growth inhibition in test [1] is -3.5%; in test [2] it was 5.5%; in test [3], -2.55%; in test [4], -7.1%; in test [5], 1.45%; in test [6], 1.9%.

Turning to `Cc1cnc(Sc2ncccn2)c([N+](=O)[O-])c1`, the growth inhibition is -7.05% in test [1]; -15% in test [2]; -2.1% in test [3]; -28.4% in test [4]; -31.1% in test [5]; -17.9% in test [6].

In the case of `C=C(C)C1Cc2c(cc(O)c3c(=O)c4c(oc23)C(O)Oc2cc(OC)c(OC)cc2-4)O1` (stereo not drawn), the growth inhibition in test [1] was 9.15%; in test [2], -0.95%; in test [3], 0.9%; in test [4] it was -3.85%; in test [5], 2.85%; in test [6], 16.9%.

On to `CN(/N=C\c1ccc2ccccc2c1)C1=NCCN1`, for which the growth inhibition in test [1] was 5.65%; in test [2] it was 0.25%; in test [3] it was -14.8%; in test [4], -63%; in test [5], 4.1%; in test [6], -12.1%.

For the compound `CC(C)(C)C(=O)C(=O)O`, the growth inhibition in test [1] is 19.9%; in test [2] it was -13.2%; in test [3], -3.7%; in test [4] it was 1.15%; in test [5], -8.5%; in test [6] it was 14.6%.

Turning to `Cc1ccc(S(=O)(=O)/C=C\S(=O)(=O)c2ccc(C)cc2)cc1`, the growth inhibition in test [1] was -7.35%; in test [2] it was -3.15%; in test [3], 5.15%; in test [4], -28.4%; in test [5], 3.15%; in test [6], 2.7%.

In the case of `Cc1ccc(NC(=O)CC(=O)n2nc(-c3ccccc3)c(N=Nc3ccc(Cl)cc3)c2-c2ccccc2)cc1`, the growth inhibition was 9.95% in test [1]; 4% in test [2]; 13.9% in test [3]; 22.7% in test [4]; 46% in test [5]; 37.7% in test [6].

Turning to `N=c1oc2ccc([N+](=O)[O-])cc2cc1C(=O)NCc1ccccc1`, the growth inhibition in test [1] was 11.3%; in test [2], -0.9%; in test [3], -13.9%; in test [4] it was 3.95%; in test [5] it was -35.5%; in test [6], -71.8%.

Consider `N#C/C=C/c1ccc(Cl)cc1`, for which the growth inhibition in test [1] is -3.45%; in test [2], -3%; in test [3], 7.2%; in test [4], 20.6%; in test [5], -2%; in test [6], -7.05%.

As to `CC1(C)OC(=O)C=C([O-])O1.CC1(C)OC(=O)C=C([O-])O1.CC[O-].CC[O-].[Ti+4]`, the growth inhibition in test [1] was -20.8%; in test [2], -36.2%; in test [3] it was 3.6%; in test [4], -8.95%; in test [5] it was -11.7%; in test [6], -3.15%.
